The record followed here is ChEMBL document CHEMBL3988442, “University of Dundee, Small-Polar-MMV Screening Library” (2021).

This experiment deals with T1, Proteasome subunit beta (Trypanosoma cruzi) (UniProt O96673).
T1 sequence (whole entry): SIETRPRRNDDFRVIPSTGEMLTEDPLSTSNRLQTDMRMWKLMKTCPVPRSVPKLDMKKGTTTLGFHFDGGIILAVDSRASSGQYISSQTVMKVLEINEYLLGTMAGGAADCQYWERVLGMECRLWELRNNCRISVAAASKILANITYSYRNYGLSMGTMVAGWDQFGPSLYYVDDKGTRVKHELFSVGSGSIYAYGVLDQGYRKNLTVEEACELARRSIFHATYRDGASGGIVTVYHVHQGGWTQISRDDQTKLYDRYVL
Briefly: Trypanosoma cruzi proteasome chymotrypsin-like activity (TcProtChymo) assay. The experiment is classed as functional. Set-up: scale not given: in the data most compounds retested in dose-response had high values. Conditions: 9.37 µM.
On to `COc1cccc(CN2CCCC(Nc3cccc(F)c3)C2)c1O` (stereo not given), for which the Percent Effect was found to be 5.24%.
For `CS(=O)(=O)Cc1ccc(CNC(=O)c2cccnc2O)cc1`, the Percent Effect worked out at 22.3%.
To `N#Cc1ccnc(N2CCN(CC(O)c3cccc(F)c3)CC2)c1` (stereo not given) belongs 2.83%.
As for `CN1C(=O)C[C@@H]2[C@@H]1CCN2S(=O)(=O)Cc1ccccc1`, the figure is 2.83%.
To `Cn1ncc2c1C(COCC1CC1)CN(Cc1ccc(F)cc1)C2` (stereo not given) belongs 8.12%; to `CCC1=N[C@@]2(CC[C@@H]3CN(C(=O)NCC(C)C)C[C@@H]32)C(=O)N1CC(C)C`, 12.8%; to `CC(O)CN1CCN(C(=O)c2cnn(-c3ccccc3F)c2)CC1` (stereo not given), 9.59%.
`O=C(CCc1nccs1)N1CCN(c2ccc(Br)cn2)CC1`: the Percent Effect is -4.12%.
As for `Cc1cc(CN2CC[C@H]3C(=O)N(c4ccccc4)CCO[C@H]3C2)no1`, the figure is 8.37%.
Consider `Cn1cc(-c2csc(N3CCN(C(=O)OC(C)(C)C)CC3)n2)cn1`, for which the Percent Effect amounted to 8.42%.
In the case of `Cc1noc(C(C)C)c1C(=O)NCc1cccc(N(C)C)c1`, the Percent Effect turned out to be 8.28%.
In the case of `Cc1ccc(N2CCCc3sc(C(=O)NCc4cccnc4)nc32)nn1`, the Percent Effect is 5.39%.
Regarding `Cc1nc2ccccc2nc1CN1CCCC1Cn1cncn1` (stereo not given), the Percent Effect came to 19.5%.
In the case of `CC(C)C(=O)N1CCN(C(=O)CCc2nnc(-c3ccccc3)o2)CC1`, the Percent Effect was determined as 0.901%.
To `Cn1cnnc1C1CCCN(C(=O)NCc2ccc3c(c2)OCO3)C1` (stereo not given) belongs 11.2%; to `CCn1cc(NC(=O)NCC2(N3CCOCC3)CCSC2)cn1` (stereo not given), 17.2%.
In the case of `CS(=O)(=O)NC1CCN(C(=O)NCCNc2ccccn2)CC1`, the Percent Effect was determined as 4.85%.
Turning to `Cc1cccc(-n2ncc(C(=O)N3CCn4c(C)nnc4C3)c2C)c1`, the Percent Effect worked out at 5.16%.
On to `O=C(c1cscn1)N1CCC[C@]2(C[C@H](OCC3CC3)CO2)C1`, for which the Percent Effect came out at 3.08%.
As for `N#Cc1cccnc1NCc1cccnc1N1CCC(C(N)=O)CC1`, the figure is 12.3%.
To `c1cnc(NCc2noc3c2CN(CCN2CCCC2)CC3)nc1` belongs 18.1%.
To `NC(=O)C1CCN(c2nc3nccc(-c4ccccc4)c3c(=O)[nH]2)CC1` belongs 14.8%; to `Cc1cc(NC(=O)NCc2ccccn2)n(C)n1`, 15.6%.
On to `Fc1ccc(CN2CCC(c3nccnc3-n3ccnc3)CC2)cc1`, for which the Percent Effect came to 12.5%.
As for `O=C(c1ccc(-n2cccn2)nc1)N1CCCN(c2cccnn2)CC1`, the figure is 13%; as for `CCN(CC)c1ccc(C(=O)NCc2cccnc2-n2cncn2)cn1`, 8.84%.
To `CCCNC(=O)CCNC(=O)Cc1nc(-c2ccco2)oc1C` belongs 13.2%; to `CN1CCCC(CNC(=O)N2CCN(Cc3ccon3)CC2)C1` (stereo not given), 1.74%.
As for `Cc1nc(C(C)(C)NC(=O)Nc2ccccc2)no1`, the figure is 6.92%.
For `CSCc1cccc(S(=O)(=O)NCCCN2CCOCC2)c1`, the Percent Effect was 3.33%.
As for `CN(Cc1ccsc1)C(=O)Nc1cccnc1N1CCCC1`, the figure is 2.62%; as for `CC(C)n1c(C2CCCN(Cc3ccnn3C)C2)nc2ccccc21` (stereo not given), 6.78%; as for `Cc1cc(CC(=O)N2CCCC2c2nc(C(C)C)no2)on1` (stereo not given), 18.8%.
As for `COc1cccc(CNc2nc(O)cc(C3CC(=O)N(C)C3)n2)c1` (stereo not given), the Percent Effect came to 16.7%.
As for `CC(=O)N1CCn2cc(CNC(=O)c3cccn3C)nc2C1`, the figure is 2.2%; as for `O=C1CC(c2ccccc2)C2(CCN(CC3CC3)CC2)N1` (stereo not given), 9.23%.
As for `CNC(=O)CSc1nc2c(cnn2Cc2ccc(F)cc2)c(=O)[nH]1`, the figure is 16.5%; as for `Cc1nc(C(=O)N2CCC(Nc3cccnn3)CC2)cs1`, 12.7%.
To `COc1cccc(OCc2cc(C(=O)NC[C@H]3CCCN3)n[nH]2)c1` belongs 7.19%.
With `Cc1ccc(CN2CCc3ncnc(C4CCOC4)c3CC2)s1` (stereo not given), the Percent Effect amounted to 5.98%.
